# Reference: the supplement of paper PMC12494721
# Counter-ions that a name gives are not always drawn.
# What was measured:
# Conditions in all cases: incubation time: 27 h, anaerobic, 37 °C;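 for the amine columns active = adjusted P below 0.05 in both replicates with a change the same way and a mean fold change under 0.8 or over 1.25; inactive = the rest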
# [1] = system: Clostridium sporogenes DSM 1664; assay: growth (OD595) fold change vs plate DMSO controls (fold change (ratio)); higher = more growth
# Procedure, shortened: (§1)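 The reported measure is growth: the fold change against the median of DMSO controls on the plate. Absorbance at 595 nm from anaerobic 96-well mGAM cultures grown for 27 h at 37 °C was blank-subtracted, corrected for background with 20 µM compound solutions in water, and converted to OD with a calibration factor of 5. Fold changes above 1.5 appear as NA, and values are the mean of 2 biological replicates.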
# [2] = system: Escherichia coli IAI1; assay: as above
# Procedure, shortened: as §1
# [3] = system: Klebsiella aerogenes DSM 30053; assay: as above
# Procedure, shortened: as §1
# [4] = system: Ruminococcus gnavus DSM 108212; assay: as above
# Procedure, shortened: as §1
# [5] = system: Klebsiella aerogenes DSM 30053; assay: fold change of Histamine concentration vs plate DMSO controls (fold change (ratio)); higher = more amine produced, active = hit call of the paper (significant change in both replicates, either direction)
# Procedure, shortened: (§2)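 Extracts of whole anaerobic mGAM cultures were analysed for amines by LC–triple-quadrupole MS with dynamic MRM and external calibration curves, with drift corrected within batch. Four gut strains were grown at 37 °C for 27 h in 80 µL wells with compounds at 20 µM final, sweeteners at 50 µM final. Each value expresses fold change over plate DMSO controls. The average of 2 biological replicates is shown.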
# [6] = system: Clostridium sporogenes DSM 1664; assay: fold change of Tryptamine concentration vs plate DMSO controls (fold change (ratio)); higher = more amine produced, active = hit call of the paper (significant change in both replicates, either direction)
# Procedure, shortened: as §2
# [7] = system: Ruminococcus gnavus DSM 108212; assay: as above
# Procedure, shortened: as §2
# [8] = system: Escherichia coli IAI1; assay: fold change of Putrescine concentration vs plate DMSO controls (fold change (ratio)); higher = more amine produced, active = hit call of the paper (significant change in both replicates, either direction)
# Procedure, shortened: as §2
# [9] = system: Klebsiella aerogenes DSM 30053; assay: as above
# Procedure, shortened: as §2
# [10] = system: Escherichia coli IAI1; assay: fold change of Cadaverine concentration vs plate DMSO controls (fold change (ratio)); higher = more amine produced, active = hit call of the paper (significant change in both replicates, either direction)
# Procedure, shortened: as §2
# [11] = system: Klebsiella aerogenes DSM 30053; assay: as above
# Procedure, shortened: as §2
# [12] = system: Ruminococcus gnavus DSM 108212; assay: fold change of 2-Phenylethylamine concentration vs plate DMSO controls (fold change (ratio)); higher = more amine produced, active = hit call of the paper (significant change in both replicates, either direction)
# Procedure, shortened: as §2
Compound,growth [1],growth [2],growth [3],growth [4],fold change of Histamine concentration [5],fold change of Tryptamine concentration [6],fold change of Tryptamine concentration [7],fold change of Putrescine concentration [8],fold change of Putrescine concentration [9],fold change of Cadaverine concentration [10],fold change of Cadaverine concentration [11],fold change of 2-Phenylethylamine concentration [12]
OC(CNCC(O)C1CCc2cc(F)ccc2O1)C1CCc2cc(F)ccc2O1 (stereo not drawn) [Nebivolol hydrochloride] (20 µM),1.15,0.992,0.992,0.785,1.03 (inactive),0.94 (inactive),0.882 (inactive),1.03 (inactive),1.01 (inactive),0.955 (inactive),0.998 (inactive),0.879 (inactive)
CCC(C)n1ncn(-c2ccc(N3CCN(c4ccc(OCC5COC(Cn6cncn6)(c6ccc(Cl)cc6Cl)O5)cc4)CC3)cc2)c1=O (stereo not drawn) [Itraconazole] (20 µM),1.03,0.985,1.03,0.531,1.13 (inactive),1.02 (inactive),1.05 (inactive),1.01 (inactive),1.03 (inactive),1 (inactive),0.995 (inactive),0.997 (inactive)
CCOC(=O)N1CCC(=C2c3ccc(Cl)cc3CCc3cccnc32)CC1 [Loratadine] (20 µM),1.04,1.01,1.04,0.87,0.98 (inactive),1.18 (inactive),0.864 (inactive),1.02 (inactive),0.999 (inactive),1.05 (inactive),1 (inactive),0.808 (inactive)
Nc1ccn([C@@H]2O[C@H](CO)[C@@H](O)C2(F)F)c(=O)n1 [Gemcitabine] (20 µM),0.371,0.338,0.294,0,1.07 (inactive),0.969 (inactive),0.641 (active),0.969 (inactive),1.01 (inactive),1.02 (inactive),0.999 (inactive),0.753 (inactive)
Oc1c(Cl)cc(Cl)cc1Sc1cc(Cl)cc(Cl)c1O [Bithionol] (20 µM),0,0.881,1.01,0.0806,1.05 (inactive),0.0165 (active),0.101 (active),1.26 (active),1.02 (inactive),1.51 (active),1.01 (inactive),0.0838 (active)
CN(C)CCOc1ccc(/C(=C(/CCCl)c2ccccc2)c2ccccc2)cc1 [Toremifene] (20 µM),1.18,1.1,1.15,0.943,0.943 (inactive),1.02 (inactive),0.647 (active),0.998 (inactive),0.975 (inactive),0.98 (inactive),1.04 (inactive),0.871 (inactive)
NS(=O)(=O)c1cc2c(cc1Cl)N=C(CSCc1ccccc1)NS2(=O)=O [Benzthiazide] (20 µM),1.1,0.998,1.02,1.08,0.978 (inactive),0.983 (inactive),0.961 (inactive),0.975 (inactive),0.993 (inactive),1.02 (inactive),0.993 (inactive),0.939 (inactive)
C#C[C@]1(OC(C)=O)CC[C@H]2[C@@H]3CCC4=C[C@@H](OC(C)=O)CC[C@@H]4[C@H]3CC[C@@]21C [Ethynodiol diacetate] (20 µM),0.766,0.814,1.02,1.14,0.897 (inactive),0.966 (inactive),1.01 (inactive),0.894 (inactive),1 (inactive),1.09 (inactive),1.02 (inactive),1.02 (inactive)
Cc1ccc(Nc2c(F)cccc2Cl)c(CC(=O)O)c1 [Lumiracoxib] (20 µM),0.867,0.984,1.1,1.08,0.88 (inactive),0.956 (inactive),0.971 (inactive),1.02 (inactive),1.02 (inactive),1.02 (inactive),1.03 (inactive),0.994 (inactive)
Cn1cc(C(=O)Nc2ccccc2-c2cc(F)c(F)c(F)c2)c(C(F)F)n1 (20 µM),1.04,0.97,0.98,0.98,1.02 (inactive),1.03 (inactive),0.986 (inactive),1.02 (inactive),1.02 (inactive),1.01 (inactive),0.989 (inactive),0.966 (inactive)
COc1cccc(CCc2ccccc2OCC(CN(C)C)OC(=O)CCC(=O)O)c1 (stereo not drawn) [Sarpogrelate hydrochloride] (20 µM),1.19,0.978,1.02,0.991,0.977 (inactive),0.989 (inactive),0.97 (inactive),1.02 (inactive),0.999 (inactive),1.03 (inactive),0.996 (inactive),0.961 (inactive)
CCC1(C)CC(=O)NC1=O (stereo not drawn) [Ethosuximide] (20 µM),0.953,1,1.07,0.928,0.991 (inactive),1.07 (inactive),0.992 (inactive),1 (inactive),0.995 (inactive),0.995 (inactive),1.03 (inactive),1.02 (inactive)
C[C@]12CC[C@@H]3c4ccc(O)cc4C[C@@H](CCCCCCCCC[S+]([O-])CCCC(F)(F)C(F)(F)F)[C@H]3[C@@H]1CC[C@@H]2O (stereo partly drawn) [Fulvestrant] (20 µM),1.25,1.06,1.03,1.13,0.97 (inactive),0.98 (inactive),1.2 (inactive),0.954 (inactive),0.979 (inactive),0.974 (inactive),1.02 (inactive),1.21 (inactive)
CC(CCc1ccccc1)NCC(O)c1ccc(O)c(C(N)=O)c1 (stereo not drawn) [Labetalol hydrochloride] (20 µM),1.09,0.963,0.974,0.85,0.944 (inactive),1 (inactive),0.967 (inactive),1.01 (inactive),0.996 (inactive),0.923 (inactive),1 (inactive),0.939 (inactive)
COc1cc(C(=O)NS(=O)(=O)c2ccccc2C)ccc1Cc1cn(C)c2ccc(NC(=O)OC3CCCC3)cc12 [Zafirlukast] (20 µM),0.542,0.946,0.99,0.355,1.05 (inactive),0.371 (active),0.582 (active),0.977 (inactive),1.02 (inactive),1.02 (inactive),1.01 (inactive),0.814 (inactive)
CC1(C)S[C@@H]2[C@H](NC(=O)[C@H](N)c3ccc(O)cc3)C(=O)N2[C@H]1C(=O)O [Amoxicillin] (20 µM),0,0.796,0.828,0.198,1.1 (inactive),0.0237 (active),0.0355 (active),3.1 (active),1.05 (inactive),1.41 (inactive),1.06 (inactive),0.0375 (active)
CC(=O)N(CC(C)C(=O)O)c1c(I)cc(I)c(N)c1I (stereo not drawn) [Iocetamic acid] (20 µM),0.863,1.01,0.986,0.975,1.04 (inactive),1.05 (inactive),0.971 (inactive),1.09 (inactive),1 (inactive),0.988 (inactive),0.987 (inactive),0.924 (inactive)
O=c1[nH]cc(F)c(=O)[nH]1 [5-fluorouracil] (20 µM),1.2,0.87,0.897,1.21,0.728 (inactive),0.767 (inactive),0.917 (inactive),0.626 (inactive),0.961 (inactive),0.945 (inactive),0.979 (inactive),0.918 (inactive)
CNCCC(Oc1ccc(C(F)(F)F)cc1)c1ccccc1 (stereo not drawn) [Fluoxetine hydrochloride] (20 µM),1.18,1.02,1.03,1.2,0.972 (inactive),0.945 (inactive),0.882 (inactive),0.927 (inactive),0.993 (inactive),1.19 (inactive),0.995 (inactive),0.907 (inactive)
CC(C)=CCC1C(=O)N(c2ccccc2)N(c2ccccc2)C1=O [Feprazone] (20 µM),1.07,0.999,1.01,1.04,0.971 (inactive),1.02 (inactive),1.01 (inactive),1.02 (inactive),1.02 (inactive),0.996 (inactive),1 (inactive),1.03 (inactive)
O=C(CCCCCCC(=O)Nc1ccccc1)NO [Vorinostat] (20 µM),0.808,1.07,0.974,1.04,1.17 (inactive),0.962 (inactive),1.05 (inactive),1.11 (inactive),0.99 (inactive),0.99 (inactive),0.967 (inactive),1.1 (inactive)
Cn1c(=O)cc(N2CCC[C@@H](N)C2)n(Cc2ccccc2C#N)c1=O [Alogliptin benzoate] (20 µM),1.06,0.955,1.09,1.02,0.923 (inactive),1.01 (inactive),0.899 (inactive),1.01 (inactive),1.01 (inactive),0.992 (inactive),1.01 (inactive),0.897 (inactive)
CN1CCN(C2Cc3ccccc3Sc3ccc(Cl)cc32)CC1 (stereo not drawn) [Octoclothepin maleate salt] (20 µM),0.962,0.98,0.941,0.931,1.01 (inactive),1.05 (inactive),0.848 (inactive),1.06 (inactive),1 (inactive),1.1 (inactive),0.99 (inactive),0.992 (inactive)
CC(=O)OCC(CCn1cnc2cnc(N)nc21)COC(C)=O [Famciclovir] (20 µM),0.805,1.06,0.981,0.993,1.15 (inactive),1.03 (inactive),1.05 (inactive),1.03 (inactive),1.01 (inactive),1.01 (inactive),0.979 (inactive),1.04 (inactive)
